TDP1 cell noCPT = qHTS for Inhibitors of human tyrosyl-DNA phosphodiesterase 1 (TDP1): qHTS in cells in absence of CPT; DT40 Tdp1-/- hTDP1 cells, no CPT, ATP luminescence, 48 h; Potency, µM (doses to about 46.2 µM), for the others: at the highest dose activity change, negative = growth inhibition, usual class: inhibitors; 15% of 420,000 active; further: potency means the concentration at half of the fitted maximal effect; nearly all actives have a fitted effect of over 55% in size
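Growth of hTDP1-complemented DT40 Tdp1-knockout cells is measured by ATP luminescence after at least 48 hr compound exposure at 37 °C, with DMSO substituting for the 20 nM CPT used in the parallel screen.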
HT1080NT lethal = kills 2HG-producing HT-1080-NT fibrosarcoma cells. AID 686970. HT-1080-NT fibrosarcoma viability, CellTiter-Glo ATP luminescence, 48 h. Potency, µM (highest dose often 46.1 µM), without a hit: top-dose activity, negative = less viability, actives largely listed as cytotoxic. 1.6% of 360,000 active;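 further: NT is the 2HG producing partner of a matched IDH1 knockdown line; potency means the concentration at half of the fitted maximal effect; 0% = DMSO-treated cells and -100% = media-only wells without cells; nearly all actives have a fitted effect of over 55% in size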
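HT-1080-NT fibrosarcoma cells (2HG-overproducing), 750 cells/well in RPMI with 5% FBS, dosed after 2 h and incubated 48 h at 37C. CellTiter-Glo luminescence normalized to DMSO and no-cell wells; concentration-response curves fitted and classed.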
IL-1B inflam inh = inflammasome signaling inhibition, IL-1 beta readout; activity change, % at 57.5 µM; 4.7% of 360,000 active; AID 743279; THP-1 LPS/ATP IL-1B secretion, AlphaLISA, 16 h; hits give low values; in the data active means activity change below about -50%; inconclusive means mostly about -30% to -49%
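Secreted IL-1B measured by AlphaLISA bead assay after 16 h compound exposure of THP-1 cells; compounds (final up to 57.5 uM) added 1 h before LPS (250 ng/mL) and ATP (1.25 mM) stimulation; lower signal means less secretion.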
ELG1 DNA repair = inhibitors of ELG1-dependent DNA repair in HEK293T cells; 2.3% of 330,000 active; HEK293T ELG1-luciferase reporter, luminescence, 16 h; DNA damage induced by 5-fluorouridine; Potency, µM (highest dose often 46.1 µM), without a hit: at the highest dose activity change, negative = inhibition, actives largely listed as inhibitors; further: potency means the concentration at half of the fitted maximal effect; nearly all actives have a fitted effect of over 55% in size
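5-Fluorouridine DNA damage + compound/DMSO, 2,000 cells/well, 16 h, 37 °C/5% CO2. ONE-Glo, 30 min RT, luminescence. Readout = decrease in reporter signal.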
HT1080 IDH1KD tx = kills HT-1080 cells with IDH1 knockdown. HT-1080 IDH1 knockdown viability, ATP luminescence, 48 h. Potency, µM (highest dose often 46.1 µM), inactives show at the top dose activity, negative = toxicity, usual class: cytotoxic. 2% of 360,000 active. AID 686971;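 further: potency means the concentration at half of the fitted maximal effect; 0% = DMSO wells and -100% = cell-free medium wells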
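IDH1KD HT-1080 cells, 750/well, RPMI + 5% FBS; compound pinned after 2 h settling; 48 h, 37 °C; CellTiter-Glo luminescence; % activity normalised to DMSO and no-cell wells; curves fitted, classed by r2 and efficacy.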
TDP1 cell CPT = DT40-hTDP1 cell growth loss with CPT | chicken DT40 Tdp1-/-;hTDP1 cells + 20 nM CPT, ATP luminescence, 48 h | 12% of 420,000 active | Potency, µM (series often up to 46.2 µM), without a hit: at the highest dose activity change, negative = growth inhibition, actives largely listed as inhibitors; further: potency means the concentration at half of the fitted maximal effect; nearly all actives have a fitted effect of over 55% in size
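Chicken DT40 Tdp1-/- cells stably complemented with human TDP1 were seeded at 400 cells/well in medium containing 20 nM camptothecin, exposed to pin-transferred compounds, and grown at 37 °C for at least 48 hr. Viability was read as ATP luminescence.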
Active calls of the source: *; ? = inconclusive; / = no result shown; [ ] = remark or other dose. The list is not random: actives were taken first. Their share in the collection is about 19%. Unless noted, the call rests on the fitted dose curve; in most records, active means well fitted curve in the direction sought with a large enough effect; inconclusive means small, poorly fitted or top-dose-only effect, or another doubt; inactive means no such curve, though single readings can be large; an effect the other way counts as inactive or inconclusive. Unless noted, on the % scale 0 is the no-effect control and ±100 the full control effect.

SMILES	TDP1 cell noCPT	HT1080NT lethal	IL-1B inflam inh	ELG1 DNA repair	HT1080 IDH1KD tx	TDP1 cell CPT
CC(C)C[C@H]1CNC(=O)C(=O)N1C[C@@H]1CCCN1C[C@H](CC(C)C)N1C[C@H](Cc2ccc(O)cc2)N(CCc2ccccc2)C(=O)C1=O	4%	-1%	1	/	7%	6%
O=C1N[C@@H](Cc2ccccc2)COC(=O)[C@@H](Cc2ccc(F)cc2)CC/C=C/C[C@H]1CC(=O)N(CCO)Cc1ccccc1	6.5µM*	?	-21	?	?	?
COc1cc(/C=N/NC(=S)N/N=C/c2cc(OC)c(OC)c(OC)c2)cc(OC)c1OC	3.7µM*	-5%	10	?	-1%	4.1µM*
Cc1cc(NC(=O)C2CCC2)n(-c2ccccn2)n1	?	-5%	-9	2%	-9%	?
Cc1cc(N2CCCCCC2)nc2ccc(F)cc12	-10%	9%	26	/	-27%	-15%
CCOC(=O)C1=C(N)Oc2c(oc(CO)cc2=O)C1c1ccccc1 (stereo not drawn)	-14%	20%	18	0%	14%	-22%
CC(=O)Nc1ccccc1-c1nc2ccccc2n(C(C)C(=O)Nc2ccccc2C(F)(F)F)c1=O (stereo not drawn)	?	/	/	/	/	-28%
O=C(O)C1CN(C(=O)c2cccc(Br)c2)C1	5%	7%	6	7%	23%	1%
O=C(Nc1ccc(CN2CCCCC2)cc1)c1sc2ccccc2c1Cl	16µM*	?	-57*	?	?	13µM*
Cc1cccc(CNC(=O)c2ccc3nc(Cc4ccccc4F)oc3c2)n1	?	3%	-12	?	3%	-5%
CC(C)(CNC(=O)COc1ccccc1Cc1ccccc1)N1CCOCC1	?	-16%	-59*	8%	-17%	?
O=C(Nc1ccc(OC(F)(F)F)cc1)C(NS(=O)(=O)c1cccc2nsnc12)c1ccccc1 (stereo not drawn)	?	/	/	/	/	16µM*
CC(=O)Nc1ccc(NC(=O)C2CCCCN2S(=O)(=O)c2ccc(C(C)(C)C)cc2)cc1 (stereo not drawn)	?	-15%	13	?	-20%	23µM*
CCCCc1nn2c(=O)cc(COC(=O)c3cccc(NC(=O)c4cccs4)c3)nc2s1	-25%	/	/	/	/	-7%
Cc1ccc(S(=O)(=O)N(Cc2cc3ccccc3[nH]c2=O)c2cccc(C)c2)cc1	7.3µM*	4%	18	-4%	9%	10µM*
CC(C)N(Cc1ccccc1)C(=O)CN1C(=O)CSc2ccc(S(=O)(=O)N3CCCC3)cc21	-82%	/	/	/	/	12µM*
COCCN(CC1CCCN(C2Cc3ccccc3C2)C1)C(=O)CSC (stereo not drawn)	-1%	-8%	-3	-1%	4%	-15%
Cc1cccc(N2CCN(S(=O)(=O)c3ccc(-c4cc(C(F)(F)F)on4)s3)CC2)c1C	-14%	/	/	/	/	5%
CC1(C)CC(=O)C(C(C#Cc2ccccc2)C2=C(O)CC(C)(C)CC2=O)=C(O)C1	9.2µM*	?	-100*	20%	?	6.5µM*
Cc1ccc(CN(C(=O)Nc2cccc(Cl)c2)c2ccccn2)cc1	16µM*	/	/	/	/	?
CCOCCc1nn2c(=O)cc(COC(=O)C3CCCCC3)nc2s1	-10%	/	/	/	/	-1%
COC1C=CC=C(C)C(=O)NC2=CC(=O)C(N)=C(CC(C)CC(OC)C(O)C(C)C=C(C)C1OC(N)=O)C2=O (stereo not drawn)	0.18µM*	?	-92*	/	0.041µM*	0.16µM*
CCCSc1ccc([C@@H]2[C@@H]3C(=O)N(C)C(=O)[C@@H]3[C@]3(C(=O)OC)CCCCN23)cc1OC	23µM*	-1%	-3	-1%	2%	?
COc1nc(N)nc2c1ncn2C1OC(CO)CC1O (stereo not drawn)	1.5µM*	3%	0	/	0%	1µM*
Cc1ccc(CNC(=O)CN2C(=O)COc3ccccc32)cc1	-11%	/	/	/	/	10%
SMILES	TDP1 cell noCPT	HT1080NT lethal	IL-1B inflam inh	ELG1 DNA repair	HT1080 IDH1KD tx	TDP1 cell CPT
CCn1c(=O)n(CC)c2cc(N3CCCC3)c(NC(=O)c3ccccc3)cc21	9.2µM*	-8%	?	?	-16%	21µM*
CC(C)CSc1oc(-c2ccco2)nc1S(=O)(=O)c1ccccc1	26µM*	5%	?	1%	8%	?
CN(Cc1ccco1)C(=O)Cn1ncc2c([nH]c3ccccc32)c1=O	-19%	-1%	-2	?	-4%	0%
O=C(NCc1cccc(C(F)(F)F)c1)C1CC2Cn3c(nc4ccccc43)C2N1Cc1ccccc1 (stereo not drawn)	13µM*	0%	-9	/	-5%	-90%
COc1cccc(CNC(=O)Cn2c(=O)nc(-c3ccccc3F)c3cc(Cl)ccc32)c1	-13%	/	/	/	/	-18%
Cc1ccc(OCC(=O)c2c[nH]c3ccccc23)c([N+](=O)[O-])n1	4%	-6%	42	?	-2%	-26%
O=C1Nc2ccccc2/C1=C/c1ccccc1F	23µM*	?	-30	23%	-28%	?
COc1ccc(/C=C2\SC(=S)N(CCC(=O)NCCc3ccc(O)cc3)C2=O)cc1	16µM*	-4%	-8	2%	9%	?
O=C(c1cccs1)c1cn(CC(=O)N2CCc3ccccc3C2)c2ccccc12	?	-17%	-9	-14%	?	23µM*
COc1ccc(OC2C(=O)N(CCc3ccc(OC)c(OC)c3)C2c2ccc3c(c2)OCO3)cc1 (stereo not drawn)	13µM*	-5%	?	18µM*	-17%	18µM*
Cc1ccc(SCc2nc(N)nc(Nc3ccccc3C)n2)cc1C	?	-10%	17	14%	-14%	?
CCOC(=O)c1c(NC(=O)c2ccc(C)cc2)sc2c1CCCCC2	5%	/	/	/	/	10%
Cc1ccc(NC(=S)NC(=O)C2CCCC2)cc1C	?	4%	6	?	-1%	?
O=C(CSc1nnc2sc3ccccc3n12)c1ccco1	-12%	1%	9	?	0%	-2%
NC(=O)C1CCN(C2=C(Cl)C(=O)c3ccccc3C2=O)CC1	2.9µM*	?	-98*	?	21µM*	2.3µM*
Cc1ccc(CNC(=O)C2CCN(S(=O)(=O)N3CCC(C)CC3)CC2)cc1	?	-2%	-1	/	-3%	-18%
C/[N+]([O-])=C/c1c(OCc2ccccc2)ccc2ccccc12	23µM*	0%	-11	?	-3%	-1%
